High-throughput results from PubChem.
This is a sample that favours compounds with a hit; in the whole collection about 10% have one here.
L major viab = reduces viability of Leishmania major promastigotes. inhibition, % at 10 µM. resazurin fluorescence viability. hit rate 9% among 200,000; in the data active means inhibition above about 50%;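 further: promastigotes grown with compound for 44 hours at 28 °C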
PTEN del growth = growth suppressors of cells with PTEN tumor suppressor deletion | viability, % at 10 µM | HCT116 PTEN-null viability, CellTiter-Glo, 60 h; hits give low values | hit rate 1.2% among 140,000;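 active means viability at or below a set limit, 4 SD under the median of all tested compounds, cut at about 3.7% in these data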;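 further: PTEN knockout HCT116 line with beta catenin targeted HCT116 as companion control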
ROMK mod = modulates human ROMK potassium channel activity. Tet-inducible ROMK, thallium flux fluorescence; actives lie on both sides. B-score at 10 µM. hit rate 2% among 130,000. AID 1918;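 active means signal ratio slope over the read window, or its plate-corrected B-score, at least 3 SD from the plate mean, either direction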;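 further: B-score of the F/F0 ratio slope over 7 to 12 s after thallium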
INS promoter inh = TRM-6 insulin promoter activity inhibition; inhibition, % at 2 µM; TRM-6 cells (human fetal islet line), insulin promoter-eGFP reporter, imaging; reporter expression induced with tamoxifen; AID 1273; hit rate 0.9% among 130,000;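 active means inhibition above the mean plus 3 SD, with well images judged a real hit on visual review, cut at about 60% in these data, passing the limit was not always enough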
p97 ATPase inh = blocks human p97 ATPase activity; P55072; hit rate 0.42% among 220,000; AID 1481; inhibition, % at 8 µM; recombinant p97 ATPase, Kinase-Glo ATP luminescence, 3 h; in the data active means inhibition above about 15%
Target sequence (P55072 whole entry, looked up): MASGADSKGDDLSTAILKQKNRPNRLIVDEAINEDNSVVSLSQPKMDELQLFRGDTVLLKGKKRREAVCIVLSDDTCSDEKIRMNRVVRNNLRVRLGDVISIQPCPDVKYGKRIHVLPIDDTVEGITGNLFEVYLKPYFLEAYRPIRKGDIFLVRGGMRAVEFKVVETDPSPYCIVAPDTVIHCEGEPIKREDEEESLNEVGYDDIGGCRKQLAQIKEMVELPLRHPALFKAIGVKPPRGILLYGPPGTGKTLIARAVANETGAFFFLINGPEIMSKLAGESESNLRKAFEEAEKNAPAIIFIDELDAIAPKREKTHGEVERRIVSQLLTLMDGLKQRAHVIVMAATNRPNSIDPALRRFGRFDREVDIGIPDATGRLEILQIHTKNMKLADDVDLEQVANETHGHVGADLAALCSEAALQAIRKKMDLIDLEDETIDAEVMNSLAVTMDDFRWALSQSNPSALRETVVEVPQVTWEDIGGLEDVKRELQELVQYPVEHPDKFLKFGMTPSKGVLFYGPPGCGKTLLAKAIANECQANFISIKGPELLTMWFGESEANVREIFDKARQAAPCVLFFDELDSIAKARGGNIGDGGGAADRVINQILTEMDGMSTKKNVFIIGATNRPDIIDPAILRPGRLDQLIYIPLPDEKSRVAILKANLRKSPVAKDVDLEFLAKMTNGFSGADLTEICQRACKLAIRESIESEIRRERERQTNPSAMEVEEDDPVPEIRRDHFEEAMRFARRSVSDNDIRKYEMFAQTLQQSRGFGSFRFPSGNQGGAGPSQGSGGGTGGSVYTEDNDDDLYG
HCT116 bCat-KO = beta-catenin-lacking colon tumor cell growth suppression; hit rate 1.5% among 140,000; AID 818; HCT116 beta-catenin knockout viability, CellTiter-Glo, 60 h; hits give low values; viability, % at 10 µM;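 active means viability at or under a set limit, the compound median less 4 SD, cut at about 6% in these data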
Large screens that a line does not name were inactive.

COc1ccccc1NC1=C(N2CCCCC2)C(=O)c2ccccc2C1=O	L major viab 100, HCT116 bCat-KO 3.1 (no result: INS promoter inh)
ClCc1ncc(-c2ccc(Cl)cc2)o1	none (no result: PTEN del growth, HCT116 bCat-KO)
COc1cccc(C2CC(c3cccs3)=NN2C(=O)CSc2nc3c(cnn3-c3ccc(F)cc3)c(=O)[nH]2)c1OC (stereo unspecified)	none
CC(=O)Nc1sc(C)c(C)c1C(=O)OCC(=O)Nc1cc(S(=O)(=O)N2CCCCC2)ccc1Cl	PTEN del growth 3.1
CC(=O)Nc1ccc(Nc2ccc(S(=O)(=O)C(F)(F)F)cc2[N+](=O)[O-])cc1	L major viab 56 (no result: ROMK mod, INS promoter inh)
Cc1ccc(Cn2c(CN(C)Cc3ccccc3)nc3c2c(=O)n(C)c(=O)n3C)cc1	L major viab 73
Cc1ccc2[nH]c(=O)c(CN(Cc3ccc4c(c3)OCO4)Cc3nnnn3Cc3ccco3)cc2c1	L major viab 100.0 (no result: ROMK mod)
Cc1ccc(S(=O)(=O)N(C)C)cc1-n1c(SCC(=O)Nc2ccc(F)cc2)nc2ccccc2c1=O	none (no result: ROMK mod, INS promoter inh)
CCC(C)N(C)Cc1cccc(C2(O)CCN(S(=O)(=O)c3ccc(F)cc3)CC2)c1 (stereo unspecified)	L major viab 99.9
CCOC(=O)N1CCC(N(CCN(C)C)C(=S)Nc2ccccc2OCC)CC1	none (no result: PTEN del growth, HCT116 bCat-KO)
CCOC(=O)c1c(CN2CCCCC2)n(C)c2cc(Br)c(O)cc12	none
O=C1CSC(c2ccc([N+](=O)[O-])cc2)N1CCN1CCCCC1 (stereo unspecified)	L major viab 86 (no result: PTEN del growth, HCT116 bCat-KO)
CC(C)OC(=O)CCNc1n[nH]c(=O)[nH]c1=O	none
COc1ccc(C2CC(c3cccs3)=NN2C(=S)Nc2ccccc2)cc1OC (stereo unspecified)	L major viab 71 (no result: ROMK mod, INS promoter inh)
CNC(=O)c1cc2cc(OC)ccc2n1CCN(Cc1ccccc1)Cc1ccccc1	L major viab 100.2
COc1ccc(-c2cc(C(=O)N3CCN(C(c4ccccc4)c4ccccc4)CC3)no2)cc1OC	L major viab 94 (no result: INS promoter inh)
O=C(CCNS(=O)(=O)c1c(Cl)cccc1Cl)OCC(=O)c1ccccc1	none
COCC1CCCN(Cc2cn(Cc3ccccc3)nc2-c2cc3ccccc3o2)C1 (stereo unspecified)	L major viab 64 (no result: PTEN del growth, ROMK mod, INS promoter inh, HCT116 bCat-KO)
Cc1ccc(C=Nc2ccccc2C(N)=O)cc1	none
Cc1ccc2nc(NC(=O)C3CCN(S(=O)(=O)c4cc([N+](=O)[O-])ccc4Cl)CC3)sc2c1	L major viab 99 (no result: ROMK mod)
O=C(Nc1ccccc1)N(Cc1ccccc1)CC(O)C(F)(F)F (stereo unspecified)	none (no result: ROMK mod)
O=C(CNC(=O)c1ccc(S(=O)(=O)N2CCCC2)cc1)N/N=C/c1ccccc1Cl	L major viab 94 (no result: INS promoter inh)
COc1ccc(/C=N/Nc2cc(C)nc(N3CCOCC3)n2)cc1OC	none (no result: L major viab, PTEN del growth, ROMK mod, INS promoter inh, HCT116 bCat-KO)
COc1cccc(NC(=O)Nc2ccc3nsnc3c2)c1	L major viab 99 (no result: ROMK mod, INS promoter inh)
O=C(CSc1ncnc2c1oc1ccccc12)Nc1nc2ccccc2s1	none (no result: ROMK mod, INS promoter inh)
COc1cc(OC)cc(OCC(O)Cn2ccnc2)c1 (stereo unspecified)	none
OCCNCCOc1ccccc1-c1ccccc1	none
O=C(NC(=S)Nc1cccnc1)c1cc2ccccc2o1	ROMK mod 3.5
CCOC(=O)CSc1nnc(-c2ccc(OC)cc2OC)o1	none
O=C(Cn1c(=O)oc2cc(S(=O)(=O)N3CCCC3)ccc21)N1CCN(c2ccccn2)CC1	L major viab 100 (no result: ROMK mod, INS promoter inh)
O=C(Cc1csc(-c2ccccc2)n1)Nc1ccc(C(F)(F)F)cc1	L major viab 86.7
Cc1cc(Nc2cccc([N+](=O)[O-])c2)c2ccccc2n1	none (no result: PTEN del growth, ROMK mod, INS promoter inh, HCT116 bCat-KO)
Fc1ccc(-c2nc(-c3cccs3)[nH]c2-c2ccc(F)cc2)cc1	L major viab 98.6
CCn1c([N+](=O)[O-])nc2c1c(=O)[nH]c(=O)n2C	L major viab 100 (no result: PTEN del growth, INS promoter inh, HCT116 bCat-KO)
O=c1c2ccccc2nc(SCc2ccccc2)n1Cc1ccco1	none (no result: INS promoter inh)
Cc1nc2c3cc(F)ccc3n(Cc3ccc(F)cc3)c2s1	INS promoter inh 76.7
Clc1ccc2[nH]c3c(NCCCN4CCOCC4)ncnc3c2c1	HCT116 bCat-KO 5.0 (no result: INS promoter inh)
CC(NCCOCCOc1ccccc1)c1ccccc1 (stereo unspecified)	none (no result: ROMK mod, INS promoter inh)
Cc1cc(C)n2nc(C(=O)Nc3cccc(S(=O)(=O)N(C)c4ccccc4)c3)nc2n1	none (no result: L major viab, PTEN del growth, ROMK mod, INS promoter inh, HCT116 bCat-KO)
Cc1c(C(C)(C)C)c(C=S)n2ccccc12	L major viab 63
CN(C1=C(N2CCCCC2)C(=O)c2ccccc2C1=O)c1ccccc1	L major viab 65
CCOC(=O)c1cccc(NC(=O)Cn2cnc3c2c(=O)n(C)c(=O)n3C)c1	none (no result: ROMK mod)
C=CCn1c(SCC(=O)N2N=C(c3ccco3)CC2c2ccco2)nnc1-c1ccncc1 (stereo unspecified)	none (no result: ROMK mod)
CC(C)SCCCOc1ccc(C(C)(C)C)cc1	none
Cc1ccc(OCC(=O)N/N=C\c2cn(C)c3ccccc23)c([N+](=O)[O-])c1	none (no result: INS promoter inh)
Cc1c(Br)c([N+](=O)[O-])nn1CC(=O)NCCc1c[nH]c2ccccc12	L major viab 69 (no result: PTEN del growth, INS promoter inh, HCT116 bCat-KO)
CCN(CC)C(=O)N1CCN(Cc2ccc3c(c2)OCO3)CC1	none (no result: PTEN del growth, HCT116 bCat-KO)
Cc1cccc(C)c1OCC(=O)Nc1cccc(-c2nnc(-c3ccccc3)o2)c1	none (no result: INS promoter inh)
Cc1cccc(NC(=O)CC2C(=O)NC3CCCCC3N2C(=O)c2ccccc2Cl)c1 (stereo unspecified)	none (no result: L major viab, PTEN del growth, ROMK mod, INS promoter inh, HCT116 bCat-KO)
C=CCNC(=O)c1scc2c1CCCC2	none
O=c1[nH]c(N/N=C/c2ccc(O)cc2)nc2ccccc12	none
COc1ccccc1NC(=O)N1CCCC1	none (no result: PTEN del growth, HCT116 bCat-KO)
Cc1ccc(S(=O)(=O)N(C)c2c(C)ccc(S(=O)(=O)Nc3ccncc3)c2C)cc1	none
O=c1[nH][nH]c2c(N=Cc3ccccc3O)ccc(F)c12	p97 ATPase inh 40 (no result: L major viab, PTEN del growth, ROMK mod, INS promoter inh, HCT116 bCat-KO)
COCCn1c(N)c(N(Cc2ccccc2)C(=O)c2oc3ccccc3c2C)c(=O)[nH]c1=O	none (no result: PTEN del growth, HCT116 bCat-KO)
COc1ccc(-c2cc(C(F)(F)F)c(C#N)c(SCC(=O)Nc3ccc(C)cc3)n2)cc1	none
O=C(Nc1ccc(Cl)cc1)/C(=C/c1cccc(O)c1)c1nc2ccccc2s1	L major viab 100, PTEN del growth 1.9, HCT116 bCat-KO 2.2 (no result: ROMK mod)
CCN(CC)CCCOc1ccc(Cl)c(Cl)c1	L major viab 83
C=CCn1c(SCC(=O)Nc2ccc(C(=O)OCC)cc2)nnc1-c1sc(N)nc1C	L major viab 58 (no result: ROMK mod)
Cc1nc(-c2cn[nH]c2-c2ccc(O)cc2O)cs1	ROMK mod -3.09
Cc1sc(NC(=O)COc2ccccc2)c(C#N)c1-c1ccccc1	L major viab 57 (no result: ROMK mod)
